Bioassay records: PubChem BioAssay, several laboratories
A selection: hits, their analogues and other compounds. The true share with any hit is near 1.5%.
MEX-5 binding: C. elegans MEX-5 TCR-2 RNA binding activity; MEX-5/FITC-TCR2 RNA binding, fluorescence polarization; stronger effect = lower value; actives 0.38% (n = 300,000); activity score (negative = inhibition of binding), % at 10 µM; AID 1832;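 active = inhibition past about -25% in most replicates, and total fluorescence under double the plate's negative control median, limit read from the data; inconclusive = replicates evenly split on the limit, or fluorescence at least double controls; inactive = too little inhibition in most replicates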;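 also: 0% = DMSO and -100% = 5 µM competing unlabeled TCR2 RNA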
Target sequence (Q9XUB2 whole entry, looked up): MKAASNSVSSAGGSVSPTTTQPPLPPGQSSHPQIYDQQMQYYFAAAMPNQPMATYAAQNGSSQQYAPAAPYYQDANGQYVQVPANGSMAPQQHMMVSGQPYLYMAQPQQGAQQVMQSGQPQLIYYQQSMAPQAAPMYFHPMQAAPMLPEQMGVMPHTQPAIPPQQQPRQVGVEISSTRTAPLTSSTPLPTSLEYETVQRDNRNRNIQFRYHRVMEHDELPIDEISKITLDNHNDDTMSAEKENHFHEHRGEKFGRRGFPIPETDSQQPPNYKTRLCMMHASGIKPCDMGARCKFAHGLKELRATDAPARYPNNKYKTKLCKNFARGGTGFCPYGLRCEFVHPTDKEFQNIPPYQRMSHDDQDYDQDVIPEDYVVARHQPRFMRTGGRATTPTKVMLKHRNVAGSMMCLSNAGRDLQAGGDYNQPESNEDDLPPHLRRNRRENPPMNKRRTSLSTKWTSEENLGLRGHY
EBV gp42 inh: blocks Epstein-Barr virus glycoprotein 42 binding | inhibition, % (tested at 21.74 µM) | Q1HVG2 | Fluorescence polarization binding assay, mP read-out | actives 0.42% (n = 220,000); in the data active = inhibition above about 50%
BCLXL inh: inhibitors of human Bcl-xL. Q07817. GST-Bcl-xL / FITC-Bim BH3 peptide fluorescence polarization. inhibition, % at 10.9 µM. actives 0.7% (n = 320,000);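 active = inhibition above the mean of all tested compounds plus 3 SD, cutoff set per campaign, cut at about 30% in these data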;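 also: 0% = DMSO wells and 100% = unlabeled Bim-BH3 peptide competitor; inhibitors lower millipolarization by displacing the labeled peptide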
eLon inh: inhibitors of E. coli Lon protease; actives 0.42% (n = 360,000); purified E. coli Lon protease, fluorescence polarization; P0A9M0; AID 602123; inhibition, % at 7.94 µM; in the data active = inhibition above about 13%, passing the limit was not always enough;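 also: 0% = enzyme with probe and DMSO and 100% = no enzyme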
GLD-1 RNA inh: GLD-1-TGE RNA interaction inhibition (C. elegans) | purified GLD-1 + fluorescein TGE RNA, fluorescence polarization | inhibition, % at 5.96 µM | AID 2280 | Q17339 | actives 0.44% (n = 320,000);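 active = percent inhibition above a per-plate cutoff, the plate mean of test compounds plus 3 SD, cut at about 30% in these data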;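 also: 0% = DMSO wells with GLD-1 and probe and 100% = wells lacking GLD-1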
MCL1 BIM primary: disrupts human MCL1 binding to BIM-BH3 peptide. GST-MCL1 / FITC-Bim-BH3 fluorescence polarization. actives 0.68% (n = 320,000). inhibition, % at 10.9 µM. Q07820;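 active = inhibition above the mean inhibition of all tested compounds plus 3 SD, set per campaign, cut at about 40% in these data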;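 also: 0% = DMSO wells and 100% = unlabeled Bim-BH3 peptide control; higher means more loss of mP so more displacement of Bim peptide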
BCLXL inh confirm: Bcl-xL (human) inhibition, MCL1 counter-screen confirmation. shares compounds with MCL1 BIM primary. GST-Bcl-xL / FITC-Bim BH3 peptide FP binding. inhibition, % at 10.9 µM. actives 54% (n = 1,700). AID 2166;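 active = inhibition above a cutoff equal to the mean inhibition of all tested compounds plus 3 SD, cut at about 30% in these data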;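 also: 0% = DMSO wells and 100% = unlabeled Bim BH3 control peptide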
MCL1 BIM confirm: MCL1-BIM-BH3 interaction inhibition, confirmation; shares compounds with MCL1 BIM primary; GST-MCL1 / FITC-Bim-BH3 fluorescence polarization; inhibition, % at 10.9 µM; actives 61% (n = 1,700);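 active = inhibition above the average of all tested compounds plus 3 SD, cut at about 40% in these data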;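 also: 0% = DMSO wells and 100% = unlabeled Bim-BH3 control peptide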
GLD-1 TGE cf: GLD-1 TGE RNA interaction inhibition, confirmation; GLD-1/FL-TGE RNA fluorescence polarization, biochemical; inhibition, % at 5.96 µM; actives 10% (n = 550); AID 2459; shares compounds with GLD-1 RNA inh;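 active = average inhibition across triplicates above the hit cutoff set in the primary screen, cut at about 32% in these data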;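 also: 0% = GLD-1 with RNA probe and DMSO and 100% = wells lacking GLD-1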
eLon confirm: confirmation of E. coli Lon protease inhibitors. actives 31% (n = 1,400). inhibition, % at 7.94 µM. purified E. coli Lon, fluorescence polarization. shares compounds with eLon inh; in the data active = inhibition above about 16%;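 also: 0% = enzyme with probe and DMSO and 100% = no enzyme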
* hit, by the source's call.

How did COC(=O)CCCCC1SCC(NC(=O)c2ccccc2)C1Cl (stereo not given) do in these assays?
MEX-5 binding: 3; EBV gp42 inh: 53*; BCLXL inh: 48*; eLon inh: -1; GLD-1 RNA inh: 38*; MCL1 BIM primary: 46*; GLD-1 TGE cf: 19

What do the screens show for `CCN(CC)CCN1Cc2ccccc2C1=N`?
MEX-5 binding: 2; EBV gp42 inh: -9; BCLXL inh: 32*; eLon inh: -3; GLD-1 RNA inh: 36*; MCL1 BIM primary: 36; GLD-1 TGE cf: -3

What do the screens show for `Cc1cccc(CCNCc2cc3cccc(C)c3[nH]c2=O)c1`?
MEX-5 binding: 2; eLon inh: -4

How did CC(=O)n1cc(C=C2C(=O)NC(=O)NC2=O)c2ccccc21 do in these assays?
MEX-5 binding: -4; BCLXL inh: 3; eLon inh: -29; GLD-1 RNA inh: 3; MCL1 BIM primary: -3

How did Nc1ccc2ccc3cccc[n+]3c2c1 do in these assays?
MEX-5 binding: inconclusive; BCLXL inh: active; eLon inh: active; GLD-1 RNA inh: 63*; MCL1 BIM primary: active; BCLXL inh confirm: active; MCL1 BIM confirm: active; eLon confirm: active

How did CNC(=O)Oc1cccc(-c2cn3cc(OC(=O)NC)ccc3n2)c1 do in these assays?
EBV gp42 inh: 20; BCLXL inh: 22; eLon inh: 35*; GLD-1 RNA inh: 42*; MCL1 BIM primary: 20; GLD-1 TGE cf: 13; eLon confirm: 4

What do the screens show for `CC(=NCc1ccc2c(c1)OCO2)c1c(O)n(-c2ccc(C)cc2)c(=O)[nH]c1=O`?
MEX-5 binding: -3; EBV gp42 inh: 5; BCLXL inh: 8; eLon inh: 10; GLD-1 RNA inh: -1; MCL1 BIM primary: 0

Results for CCOC(=O)[C@]12Cc3ccc4ccccc4c3[C@H]1N(Cc1ccccc1)C(=O)c1ccccc12 ?
eLon inh: -3

Results for N#C/C(=C\c1ccc(O)cc1)C(=O)O ?
eLon inh: -6

Results for CC1CC2(C)C(CCC3C2CCC2(C)C(OP(=O)(N4CC4)N4CC4)CCC32)CC1=O (stereo not given) ?
eLon inh: 2

What do the screens show for `O=C1/C(=C/c2ccc([N+](=O)[O-])cc2)N2CCC1CC2`?
MEX-5 binding: 2; EBV gp42 inh: -3; BCLXL inh: 6; eLon inh: 4; GLD-1 RNA inh: 5; MCL1 BIM primary: 9

What do the screens show for `CC(=O)c1cccc(NC(=O)N2C[C@H]3C[C@@H](C2)c2cccc(=O)n2C3)c1`?
MEX-5 binding: 1; BCLXL inh: 4; eLon inh: 2; GLD-1 RNA inh: -4; MCL1 BIM primary: -4

Results for Cn1cc(C=C2C(=O)NC(=O)NC2=O)c2ccccc21 ?
MEX-5 binding: inconclusive; BCLXL inh: active; eLon inh: 117*; GLD-1 RNA inh: 6; MCL1 BIM primary: active; BCLXL inh confirm: active; MCL1 BIM confirm: active; eLon confirm: active

Results for N#Cc1ccc(/C=C/C(=O)O)cc1 ?
EBV gp42 inh: -10; BCLXL inh: 6; eLon inh: -1; GLD-1 RNA inh: 55*; MCL1 BIM primary: 4; GLD-1 TGE cf: 0

How did O=c1oc2ccccc2c(O)c1[C@H]1c2ccc(O)cc2Oc2c1c(=O)oc1ccccc21 do in these assays?
MEX-5 binding: -2; EBV gp42 inh: -22; BCLXL inh: 8; eLon inh: 18*; GLD-1 RNA inh: 3; MCL1 BIM primary: 5; eLon confirm: 17*
